High-throughput results: PubChem, National Center for Advancing Translational Sciences (NCATS)
In the library only some 2.4% were active in any assay of this set; here they are far more common.
Pol beta inh: inhibitors of human DNA polymerase beta; 1.3% of 340,000 active; Pol beta primer extension/strand displacement, fluorescence kinetic; Potency, µM (highest dose often 114 µM), without a hit: top-dose activity change, negative = inhibition, usual class: inhibitors; note: % is set by controls: 0 for no effect and ±100 for the full control effect
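Homogeneous kinetic assay of primer extension and strand displacement by 10 nM Pol beta, preincubated 15 min at room temperature with compound before 50 nM substrate (final) was added. Read at 0 and 10 min; four-parameter Hill fit.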
Pol eta inh: blocks human DNA polymerase eta activity. 1.2% of 390,000 active. Q9Y253. recombinant Pol eta, fluorescent DNA replication assay. Potency, µM (titrated, usually from 114 µM), for the others: at the highest dose activity change, negative = inhibition, most hits filed as inhibitors; note: % is set by controls: 0 for no effect and ±100 for the full control effect
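Pol eta at 10 nM preincubated with compounds 15 min at room temperature; reaction started with fluorescent substrate (50 nM final) and read kinetically at 0 and 10 min.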
FEN1 inh: human FEN1 inhibition; 0.35% of 390,000 active; Potency, µM (highest dose often 114 µM), without a hit: at the top dose activity change, negative = inhibition, most hits filed as inhibitors; P39748; Recombinant FEN1 flap cleavage, fluorescence, 15 min; note: % is set by controls: 0 for no effect and ±100 for the full control effect; nearly all actives have a fitted effect of over 65% in size
Target sequence (P39748 whole entry, looked up): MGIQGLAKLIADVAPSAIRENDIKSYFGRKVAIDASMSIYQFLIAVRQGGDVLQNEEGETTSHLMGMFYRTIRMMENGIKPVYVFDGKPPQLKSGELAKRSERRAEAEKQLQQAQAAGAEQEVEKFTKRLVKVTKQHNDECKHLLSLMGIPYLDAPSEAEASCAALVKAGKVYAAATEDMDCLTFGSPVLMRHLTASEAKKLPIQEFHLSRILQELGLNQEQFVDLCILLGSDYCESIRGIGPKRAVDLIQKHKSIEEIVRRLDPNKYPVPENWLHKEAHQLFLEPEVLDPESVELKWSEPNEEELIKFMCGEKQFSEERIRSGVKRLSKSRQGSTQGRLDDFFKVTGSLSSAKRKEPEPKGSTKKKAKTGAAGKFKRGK
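Nuclease activity of 10 nM FEN1 was measured after 15 min of room-temperature exposure to titrated compounds, by adding 50 nM flap substrate and reading plates at 0 and 15 min.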
Tb PGK inh: inhibitors of T. brucei phosphoglycerate kinase | P07378 | PGK/GAPDH coupled, Kinase-Glo luminescence, 60 min | Potency, µM (top dose mostly 57.5 µM), without a hit: at the top dose activity change, negative = inhibition, hits mostly inhibitors | 0.043% of 380,000 active | AID 602233; note: % is set by controls: 0 for no effect and ±100 for the full control effect; nearly all actives have a fitted effect of over 60% in size
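Luminescent ATP detection (Kinase-Glo Plus) follows a 60-minute room-temperature incubation, with wells lacking PGK as controls. Buffer: 100 mM TEA (pH 7.6), 5 mM MgCl2, 0.01% Tween-20. Coupling enzyme GAPDH (100 nM final) supplies unstable 1,3-BPG in-well.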
POLI inh: blocks human DNA polymerase iota activity | Q9UNA4 | Pol iota fluorescent replication assay, 10 min | Potency, µM (top dose mostly 115 µM), inactives show at the highest dose activity, negative = inhibition, hits mostly inhibitors | 1% of 390,000 active
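Fluorescent replication assay read twice, at 0 min and 10 min after adding 50 nM (final) substrate. Enzyme (10 nM) and compounds were first incubated 15 min at room temperature; enzyme-free buffer wells were negative controls.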
Pol kappa inh: DNA polymerase kappa (human) inhibition. purified Pol kappa, fluorescent DNA synthesis assay, 10 min. AID 588579. Potency, µM (series often up to 107 µM), without a hit: top-dose activity, negative = inhibition, hits mostly inhibitors. 0.53% of 400,000 active. Q9UBT6; note: % is set by controls: 0 for no effect and ±100 for the full control effect
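10 nM Pol kappa was preincubated with compounds for 15 min at room temperature. Reaction started with 50 nM (final) substrate. Fluorescence read kinetically at 0 and 10 min.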
Numbers without * were called inactive; [ ] = another dose, or the depositor's remark. Calls come from the whole dose curve; as a rule, active = well fitted curve in the direction sought with a large enough effect; inconclusive = small, poorly fitted or top-dose-only effect, or another doubt; inactive = no such curve, though single readings can be large; an effect the other way counts as inactive or inconclusive. Potency is the fitted concentration of half-maximal effect.

For COc1cc(C(=O)NCC(c2cccs2)S(=O)(=O)c2ccc(F)cc2)cc(OC)c1OC (configuration not stated) the results were Pol beta inh -3%, Pol eta inh -7%, FEN1 inh 5%, Tb PGK inh 3%, POLI inh inconclusive and Pol kappa inh -12%[60.1 µM].
For CCN(CC)c1nc2ccccc2n2cnnc12 the results were Pol beta inh 8%, Pol eta inh -4%, FEN1 inh -12%, Tb PGK inh inactive, POLI inh 89µM* and Pol kappa inh -7%.
Screening CNC(=O)c1c(NC(=O)c2cc(=O)c3cc(C)c(C)cc3o2)sc2c1CCCC2 returned Pol beta inh inconclusive, Pol eta inh -14%, FEN1 inh 19%, Tb PGK inh -3%, POLI inh 8% and Pol kappa inh 2%.
`Cc1cccc(NC(=O)CN2C(=O)N/C(=C\c3cccn3-c3cccc(C(=O)O)c3)C2=O)c1` gave Pol beta inh 14µM*, Pol eta inh inconclusive, FEN1 inh inconclusive, Tb PGK inh -6%, POLI inh 50µM* and Pol kappa inh inconclusive.
`O=C(Nc1ccc2c(c1)N(C1CCCC1)C(=O)c1ccccc1S2)c1cccc(F)c1` gave Pol beta inh -5%, Pol eta inh -13%, FEN1 inh 6%, Tb PGK inh -9%, POLI inh 11% and Pol kappa inh -7%[60.1 µM].
`CCOC(=O)c1c(C)oc2c(F)c(F)c(F)c(F)c2c1=O` gave Pol beta inh -22%, Pol eta inh inconclusive, FEN1 inh -2%, Tb PGK inh 6%, POLI inh inconclusive and Pol kappa inh 79µM*.
CCCCN1CCC[C@H]1CNC(=O)c1cc(C#N)c2ccccc2c1OC was read as Pol kappa inh 14%[60.1 µM].
`O=C(Cn1ncc2c3ccccc3n(Cc3cccc(Cl)c3)c2c1=O)NCc1cccs1` gave Pol beta inh 25µM*, Pol eta inh -17%, FEN1 inh 14%, Tb PGK inh 3%, POLI inh inconclusive and Pol kappa inh -27%.
`Cc1ccc(OCC(=O)N/N=C/C=C/c2ccco2)cc1` gave Pol beta inh -27%, Pol eta inh 18µM*, FEN1 inh -8%, Tb PGK inh -6%, POLI inh 16µM* and Pol kappa inh inconclusive.
Screening O=C(O)CC1(CC(=O)Nc2ccccc2N2CCOCC2)CCCC1 returned Pol beta inh 10µM*, Pol eta inh -16%, FEN1 inh 4%, Tb PGK inh -8%, POLI inh 28% and Pol kappa inh -3%.
`Cc1ccc(NC(=O)CSc2nc(NS(=O)(=O)c3ccccc3)cc(=O)[nH]2)cc1` gave Pol beta inh 22µM*, Pol eta inh 22µM*, FEN1 inh 79µM*, Tb PGK inh inconclusive, POLI inh inconclusive and Pol kappa inh 22µM*.
Cc1ccc(NC(=O)COC(=O)c2ccccc2OCC(=O)N(C)C)cc1 was read as FEN1 inh 14%, POLI inh 22% and Pol kappa inh -12%.
`Cc1ccc2nc(/C(C#N)=C/c3ccc(O)c(O)c3)[nH]c2c1` gave Pol beta inh inconclusive, Pol eta inh inconclusive, FEN1 inh inconclusive, Tb PGK inh -12%, POLI inh inconclusive and Pol kappa inh inconclusive.
For COc1ccc2nc(SC)c(C#N)cc2c1 the results were Pol beta inh 29%, Pol eta inh -1%, FEN1 inh 12%, Tb PGK inh inactive, POLI inh 89µM* and Pol kappa inh 15%.
Screening Nc1c(-c2nc(-c3ccncc3)no2)nnn1CC(=O)Nc1ccccc1 returned Pol beta inh inconclusive, FEN1 inh 10%, POLI inh 21% and Pol kappa inh -8%.
Screening Cc1ccc(N2C(=O)c3ccccc3C2=O)cc1 returned Pol beta inh 29%, Pol eta inh -6%, FEN1 inh 13%, Tb PGK inh 8%, POLI inh 65% and Pol kappa inh 3%.
`COc1ccc(C2C(C(C)=O)=C(C)N=c3s/c(=C\c4ccco4)c(=O)n32)c(OC)c1` (configuration not stated) gave Pol beta inh 35µM*, Pol eta inh 2%, FEN1 inh -14%, Tb PGK inh -9%, POLI inh inconclusive and Pol kappa inh -32%.
`O=C(NCCc1ccccc1)c1cc2ncc(Br)cn2n1` gave Pol beta inh 40µM*, Pol eta inh inconclusive, FEN1 inh -1%, Tb PGK inh -8%, POLI inh inconclusive and Pol kappa inh -14%.
COc1ccc(C(=O)Nc2c(N)nc(SCC(=O)Nc3ccc(NC(C)=O)cc3)[nH]c2=O)cc1 was read as Pol beta inh 35µM*, Pol eta inh inconclusive, FEN1 inh -3%, Tb PGK inh -3%, POLI inh 79µM* and Pol kappa inh inconclusive.
Screening O=c1cc(-c2ccccc2Cl)oc2c(NS(=O)(=O)c3cccc4nsnc34)ccc(O)c12 returned Pol beta inh 9%, Pol eta inh -3%, FEN1 inh -10%, Tb PGK inh 2%, POLI inh inconclusive and Pol kappa inh -7%.
Screening C=CCn1c(NS(=O)(=O)c2ccccc2)c(S(=O)(=O)c2ccc(C)cc2)c2nc3ccccc3nc21 returned Pol beta inh inconclusive, Pol eta inh 89µM*, FEN1 inh -11%, Tb PGK inh -6%, POLI inh 3.2µM* and Pol kappa inh 5%.
For O=C(O)c1ccc(N2C(=O)CC(SC(=Nc3ccccc3)Nc3ccccc3)C2=O)cc1 (configuration not stated) the results were Pol beta inh 5%, Pol eta inh 3%, FEN1 inh -3%, Tb PGK inh inactive, POLI inh 15% and Pol kappa inh -3%.
O=C(NCc1ccccc1)C1CCN(C(=O)c2cnn(-c3ccccc3)c2-n2cccc2)CC1 was read as Pol beta inh 4%, FEN1 inh 14%, POLI inh -3% and Pol kappa inh -4%.
`CCN(CCCN(C)C)c1ccc(/C=C/c2ccnc3ccccc23)cc1` gave FEN1 inh 50µM*, POLI inh inconclusive and Pol kappa inh inconclusive.
Screening O=C(O)c1ccccc1N/C=C\[N+](=O)[O-] returned Pol beta inh 25µM*, Pol eta inh inconclusive, FEN1 inh 7%, Tb PGK inh inactive, POLI inh inconclusive and Pol kappa inh -19%.
CCC(=O)N1CCCc2cc(S(=O)(=O)N3CCC(C(=O)Nc4ccccc4CC)CC3)ccc21 was read as Pol beta inh 4%, Pol eta inh -7%, FEN1 inh 2%, Tb PGK inh -8%, POLI inh -13% and Pol kappa inh -6%[60.1 µM].
